Experimental data taken from PubChem BioAssay AID1159580 (chemical genetic matrix, 2015).
Hit rate of the full screen: of about 5,500 compounds, about 2,000 (36%) were called active. Roughly 18% stayed inconclusive and do not appear here. No stated cut-off is given here; in the data, active means normalized growth mostly below about 0.91 (no sharp cut-off); inconclusive means no clear call, values can overlap the other calls; inactive means mostly above about 0.92. This is one part of the list.

Assay: chemical genetic growth profiling, strain panel (AID 1159580);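 further: tested at 20 µM; growth read once vehicle control cultures reached saturation at 30 °C; 1 = growth at the plate median or of vehicle wells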
Settings: growth OD

Measured: normalized growth

CO[C@H]1C[C@H](O[C@H]2[C@H](C)[C@@H](OC3O[C@H](C)C[C@H](N(C)C)[C@H]3O)[C@@H](C)C[C@]3(CO3)C(=O)[C@H](C)[C@@H](O)[C@@H](C)[C@@H](C)OC(=O)[C@@H]2C)O[C@@H](C)[C@@H]1O (some centres not stated)
inactive: S. cerevisiae deletion strains, locus YJR075W, strain HOC1, stronger effect = lower value 1.01 | S. cerevisiae deletion strains, locus YKL009W, strain mrt4, stronger effect = lower value 1 | S. cerevisiae deletion strains, locus YKL068W, stronger effect = lower value 1 | S. cerevisiae deletion strains, locus YKL085W, strain MDH1 (second series), stronger effect = lower value 0.992 | S. cerevisiae deletion strains, locus YKL085W, strain MDH1, stronger effect = lower value 0.992 | S. cerevisiae deletion strains, locus YKL160W, strain elf1, stronger effect = lower value 1.06 | S. cerevisiae deletion strains, locus YKL190W, strain CNB1, stronger effect = lower value 1 | S. cerevisiae deletion strains, locus YKR001C, strain vps1, stronger effect = lower value 1.02 | S. cerevisiae deletion strains, locus YKR026C, strain gcn3, stronger effect = lower value 1 | S. cerevisiae deletion strains, locus YKR091W, strain srl3, stronger effect = lower value 1 | S. cerevisiae deletion strains, locus YLL001W, strain dnm1, stronger effect = lower value 1.06 | S. cerevisiae deletion strains, locus YLL026W, stronger effect = lower value 1 | S. cerevisiae deletion strains, locus YLL041C, strain sdh2, stronger effect = lower value 1 | S. cerevisiae deletion strains, locus YLR027C, strain aat2, stronger effect = lower value 1.01 | S. cerevisiae deletion strains, locus YLR039C, strain RIC1, stronger effect = lower value 1.03 | S. cerevisiae deletion strains, locus YLR058C, strain SHM2, stronger effect = lower value 1.01 | S. cerevisiae deletion strains, locus YLR102C, strain apc9, stronger effect = lower value 0.984 | S. cerevisiae deletion strains, locus YLR113W, strain HOG1, stronger effect = lower value 0.995 | S. cerevisiae deletion strains, locus YLR221C, strain rsa3, stronger effect = lower value 1.03 | S. cerevisiae deletion strains, locus YLR258W, strain gsy2, stronger effect = lower value 1.03 | S. cerevisiae deletion strains, locus YLR262C, strain YPT6 (second series), stronger effect = lower value 1.02 | S. cerevisiae deletion strains, locus YLR262C, strain YPT6, stronger effect = lower value 0.956 | S. cerevisiae deletion strains, locus YLR268W, strain sec22, stronger effect = lower value 1.05 | S. cerevisiae deletion strains, locus YLR320W, strain mms22, stronger effect = lower value 1.07 | S. cerevisiae deletion strains, locus YLR330W, strain CHS5, stronger effect = lower value 1.01 | S. cerevisiae deletion strains, locus YLR342W, strain FKS1 (second series), stronger effect = lower value 1.01 | S. cerevisiae deletion strains, locus YLR342W, strain FKS1, stronger effect = lower value 1.01 | S. cerevisiae deletion strains, locus YLR357W, strain rsc2, stronger effect = lower value 1.05 | S. cerevisiae deletion strains, locus YLR370C, strain arc18, stronger effect = lower value 0.991 | S. cerevisiae deletion strains, locus YLR371W, strain rom2, stronger effect = lower value 0.985 | S. cerevisiae deletion strains, locus YLR384C, strain iki3, stronger effect = lower value 1 | S. cerevisiae deletion strains, locus YLR418C, strain cdc73, stronger effect = lower value 1.03 | S. cerevisiae deletion strains, locus YML016C, strain PPZ1, stronger effect = lower value 1 | S. cerevisiae deletion strains, locus YML032C, strain rad52, stronger effect = lower value 1.01 | S. cerevisiae deletion strains, locus YML120C, strain ndi1, stronger effect = lower value 1.02 | S. cerevisiae deletion strains, locus YML124C, strain tub3, stronger effect = lower value 1 | S. cerevisiae deletion strains, locus YMR058W, strain fet3, stronger effect = lower value 1.01 | S. cerevisiae deletion strains, locus YMR078C, strain ctf18, stronger effect = lower value 0.996 | S. cerevisiae deletion strains, locus YMR125W, strain sto1, stronger effect = lower value 1.07 | S. cerevisiae deletion strains, locus YMR129W, stronger effect = lower value 0.997 | S. cerevisiae deletion strains, locus YMR205C, strain PFK2, stronger effect = lower value 1.05 | S. cerevisiae deletion strains, locus YMR223W, strain ubp8, stronger effect = lower value 1 | S. cerevisiae deletion strains, locus YMR231W, strain pep5, stronger effect = lower value 1 | S. cerevisiae deletion strains, locus YMR263W, strain SAP30, stronger effect = lower value 1.02 | S. cerevisiae deletion strains, locus YMR307W, strain GAS1, stronger effect = lower value 0.983 | S. cerevisiae deletion strains, locus YNL067W, strain RPL9B, stronger effect = lower value 1.02 | S. cerevisiae deletion strains, locus YNL071W, strain lat1, stronger effect = lower value 1.01 | S. cerevisiae deletion strains, locus YNL128W, strain TEP1, stronger effect = lower value 1.01 | S. cerevisiae deletion strains, locus YNL153C, strain GIM3, stronger effect = lower value 1.01 | S. cerevisiae deletion strains, locus YNL183C, strain NPR1, stronger effect = lower value 0.962 | S. cerevisiae deletion strains, locus YNL209W, strain ssb2, stronger effect = lower value 1.01 | S. cerevisiae deletion strains, locus YNL233W, strain BNI4, stronger effect = lower value 1.02 | S. cerevisiae deletion strains, locus YNL248C, strain rpa49, stronger effect = lower value 1.09 | S. cerevisiae deletion strains, locus YNL250W, strain rad50, stronger effect = lower value 1.01 | S. cerevisiae deletion strains, locus YNL271C, strain bni1, stronger effect = lower value 1.01 | S. cerevisiae deletion strains, locus YNL298W, strain CLA4, stronger effect = lower value 1.01 | S. cerevisiae deletion strains, locus YNL307C, strain MCK1, stronger effect = lower value 0.982 | S. cerevisiae deletion strains, locus YNL322C, strain KRE1 (second series), stronger effect = lower value 1.02 | S. cerevisiae deletion strains, locus YNL322C, strain KRE1, stronger effect = lower value 1.01 | S. cerevisiae deletion strains, locus YNR049C, strain mso1, stronger effect = lower value 0.997 | S. cerevisiae deletion strains, locus YNR052C, strain pop2, stronger effect = lower value 0.99 | S. cerevisiae deletion strains, locus YOL006C, strain TOP1, stronger effect = lower value 1.03 | S. cerevisiae deletion strains, locus YOL012C, strain htz1 1.14 | S. cerevisiae deletion strains, locus YOL147C, strain pex11, stronger effect = lower value 0.996 | S. cerevisiae deletion strains, locus YOR001W, strain rrp6, stronger effect = lower value 0.974 | S. cerevisiae deletion strains, locus YOR061W, strain CKA2, stronger effect = lower value 1 | S. cerevisiae deletion strains, locus YOR069W, strain VPS5, stronger effect = lower value 1.01 | S. cerevisiae deletion strains, locus YOR070C, strain gyp1, stronger effect = lower value 0.999 | S. cerevisiae deletion strains, locus YOR080W, strain dia2, stronger effect = lower value 0.988 | S. cerevisiae deletion strains, locus YOR083W, strain WHI5, stronger effect = lower value 1.07 | S. cerevisiae deletion strains, locus YOR106W, strain vam3, stronger effect = lower value 1.08 | S. cerevisiae deletion strains, locus YOR136W, strain idh2, stronger effect = lower value 1.01 | S. cerevisiae deletion strains, locus YOR144C, strain elg1, stronger effect = lower value 1 | S. cerevisiae deletion strains, locus YOR184W, strain ser1, stronger effect = lower value 1.01 | S. cerevisiae deletion strains, locus YOR231W, strain MKK1, stronger effect = lower value 1 | S. cerevisiae deletion strains, locus YOR265W, strain rbl2, stronger effect = lower value 1 | S. cerevisiae deletion strains, locus YOR270C, strain vph1, stronger effect = lower value 1.03 | S. cerevisiae deletion strains, locus YOR290C, strain snf2, stronger effect = lower value 1.03 | S. cerevisiae deletion strains, locus YOR316C, strain cot1, stronger effect = lower value 0.985 | S. cerevisiae deletion strains, locus YPL051W, strain arl3, stronger effect = lower value 1.04 | S. cerevisiae deletion strains, locus YPL055C, strain LGE1, stronger effect = lower value 1.05 | S. cerevisiae deletion strains, locus YPL078C, strain atp4, stronger effect = lower value 1.06 | S. cerevisiae deletion strains, locus YPL106C, strain sse1, stronger effect = lower value 1.03 | S. cerevisiae deletion strains, locus YPL240C, strain hsp82, stronger effect = lower value 1 | S. cerevisiae deletion strains, locus YPL241C, strain CIN2, stronger effect = lower value 1 | S. cerevisiae deletion strains, locus YPL256C, strain CLN2, stronger effect = lower value 0.982 | S. cerevisiae deletion strains, locus YPR119W, strain clb2, stronger effect = lower value 0.99 | S. cerevisiae deletion strains, locus YPR141C, strain kar3, stronger effect = lower value 1.01 | S. cerevisiae deletion strains, locus YPR163C, strain tif3, stronger effect = lower value 0.989 | S. cerevisiae deletion strains, locus YPR167C, strain met16, stronger effect = lower value 1 | S. cerevisiae deletion strains, strain wtn01, stronger effect = lower value 1.03 | S. cerevisiae strains, strain wild type, stronger effect = lower value 1
